From ChEMBL document CHEMBL2218924, “A broad activity screen in support of a chemogenomic map for kinase signalling research and drug discovery” (Biochem J, 2013)

Legend:
[1] = target: T1, Tyrosine-protein kinase receptor TYRO3 (Homo sapiens) (UniProt Q06418); settings: at 1 µM
T1 sequence (whole entry): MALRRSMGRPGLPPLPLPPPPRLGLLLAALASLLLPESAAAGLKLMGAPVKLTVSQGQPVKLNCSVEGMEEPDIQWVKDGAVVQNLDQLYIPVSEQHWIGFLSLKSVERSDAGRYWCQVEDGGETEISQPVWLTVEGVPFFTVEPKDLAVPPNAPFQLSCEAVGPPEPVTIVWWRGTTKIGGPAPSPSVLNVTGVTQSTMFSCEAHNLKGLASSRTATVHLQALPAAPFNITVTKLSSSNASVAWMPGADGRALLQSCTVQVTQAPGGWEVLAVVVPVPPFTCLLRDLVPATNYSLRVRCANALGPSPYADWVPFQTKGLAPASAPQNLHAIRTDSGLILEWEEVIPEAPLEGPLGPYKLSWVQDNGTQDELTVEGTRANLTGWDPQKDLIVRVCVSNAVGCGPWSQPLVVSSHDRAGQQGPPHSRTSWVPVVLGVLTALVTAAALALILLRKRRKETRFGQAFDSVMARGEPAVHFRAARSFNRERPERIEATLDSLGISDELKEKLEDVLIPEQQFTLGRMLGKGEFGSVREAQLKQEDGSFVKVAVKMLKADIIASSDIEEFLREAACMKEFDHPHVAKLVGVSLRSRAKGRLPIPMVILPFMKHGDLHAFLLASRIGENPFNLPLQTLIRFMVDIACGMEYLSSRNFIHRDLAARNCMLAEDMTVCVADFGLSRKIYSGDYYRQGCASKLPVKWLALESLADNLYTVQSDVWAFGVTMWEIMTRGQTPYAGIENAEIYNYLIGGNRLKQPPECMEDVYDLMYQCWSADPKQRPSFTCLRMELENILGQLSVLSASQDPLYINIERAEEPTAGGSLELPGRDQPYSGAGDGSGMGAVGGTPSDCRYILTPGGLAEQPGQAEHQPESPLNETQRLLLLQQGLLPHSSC

[2] = target: T1, Tyrosine-protein kinase receptor TYRO3 (Homo sapiens); settings: at 10 µM
[3] = target: Ribosomal protein S6 kinase alpha-1 (Homo sapiens) (UniProt Q15418); settings: at 10 µM
[4] = target: Ribosomal protein S6 kinase alpha-3 (Homo sapiens) (UniProt P51812); settings: at 1 µM
[5] = target: Ribosomal protein S6 kinase alpha-3 (Homo sapiens) (UniProt P51812); settings: at 10 µM
[6] = target: Ribosomal protein S6 kinase alpha-2 (Homo sapiens) (UniProt Q15349); settings: at 10 µM
[7] = target: Ribosomal protein S6 kinase alpha-6 (Homo sapiens) (UniProt Q9UK32); settings: at 1 µM
[8] = target: Ribosomal protein S6 kinase alpha-6 (Homo sapiens) (UniProt Q9UK32); settings: at 10 µM
[9] = target: T2, Serine/threonine-protein kinase Sgk1 (Homo sapiens) (UniProt O00141); settings: at 10 µM
T2 sequence (whole entry): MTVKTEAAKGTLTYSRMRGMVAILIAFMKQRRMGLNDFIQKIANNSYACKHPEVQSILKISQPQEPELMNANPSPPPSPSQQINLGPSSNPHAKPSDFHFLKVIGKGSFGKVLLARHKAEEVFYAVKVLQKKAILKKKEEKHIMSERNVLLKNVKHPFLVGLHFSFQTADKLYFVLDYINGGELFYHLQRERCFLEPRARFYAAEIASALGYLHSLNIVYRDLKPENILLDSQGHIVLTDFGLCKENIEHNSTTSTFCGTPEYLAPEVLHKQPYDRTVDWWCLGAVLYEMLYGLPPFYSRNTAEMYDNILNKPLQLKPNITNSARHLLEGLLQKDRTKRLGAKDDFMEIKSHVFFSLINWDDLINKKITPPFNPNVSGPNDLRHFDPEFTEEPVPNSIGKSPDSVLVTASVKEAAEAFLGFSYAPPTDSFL

[10] = target: T3, Mitogen-activated protein kinase 12 (Homo sapiens) (UniProt P53778); settings: at 1 µM
T3 sequence (whole entry): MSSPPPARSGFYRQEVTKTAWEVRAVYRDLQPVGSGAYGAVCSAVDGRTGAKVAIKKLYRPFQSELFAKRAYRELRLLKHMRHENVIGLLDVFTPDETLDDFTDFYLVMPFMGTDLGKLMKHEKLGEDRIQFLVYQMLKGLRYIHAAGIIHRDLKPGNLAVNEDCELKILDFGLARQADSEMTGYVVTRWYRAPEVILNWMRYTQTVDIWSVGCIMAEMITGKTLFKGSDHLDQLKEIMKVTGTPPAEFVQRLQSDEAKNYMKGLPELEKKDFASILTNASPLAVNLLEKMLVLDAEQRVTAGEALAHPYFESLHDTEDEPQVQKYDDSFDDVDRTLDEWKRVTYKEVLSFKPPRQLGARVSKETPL

[11] = target: T3, Mitogen-activated protein kinase 12 (Homo sapiens); settings: at 10 µM
[12] = target: Mitogen-activated protein kinase 14 (Homo sapiens) (UniProt Q16539); settings: at 1 µM
[13] = target: Mitogen-activated protein kinase 14 (Homo sapiens) (UniProt Q16539); settings: at 10 µM
[14] = target: Mitogen-activated protein kinase 11 (Homo sapiens) (UniProt Q15759); settings: at 1 µM
[15] = target: Mitogen-activated protein kinase 11 (Homo sapiens) (UniProt Q15759); settings: at 10 µM
[16] = target: Ribosomal protein S6 kinase alpha-1 (Homo sapiens) (UniProt Q15418); settings: at 1 µM
[17] = target: Ribosomal protein S6 kinase alpha-2 (Homo sapiens) (UniProt Q15349); settings: at 1 µM
[18] = target: T2, Serine/threonine-protein kinase Sgk1 (Homo sapiens); settings: at 1 µM
[19] = target: T4, Mitogen-activated protein kinase 13 (Homo sapiens) (UniProt O15264); settings: at 1 µM
T4 sequence (whole entry): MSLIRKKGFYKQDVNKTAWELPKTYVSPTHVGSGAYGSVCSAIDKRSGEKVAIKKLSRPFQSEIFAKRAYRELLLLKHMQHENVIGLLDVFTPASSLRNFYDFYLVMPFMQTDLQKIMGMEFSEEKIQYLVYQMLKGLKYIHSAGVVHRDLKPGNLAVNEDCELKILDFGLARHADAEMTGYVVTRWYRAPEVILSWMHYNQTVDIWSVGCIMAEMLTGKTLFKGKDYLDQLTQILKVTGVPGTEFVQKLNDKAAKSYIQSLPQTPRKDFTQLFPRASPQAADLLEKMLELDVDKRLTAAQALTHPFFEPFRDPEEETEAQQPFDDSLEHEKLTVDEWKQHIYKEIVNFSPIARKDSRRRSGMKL

[20] = target: T4, Mitogen-activated protein kinase 13 (Homo sapiens); settings: at 10 µM

Chain of Mitogen-activated protein kinase 11 (Homo sapiens) (Q15759 whole entry): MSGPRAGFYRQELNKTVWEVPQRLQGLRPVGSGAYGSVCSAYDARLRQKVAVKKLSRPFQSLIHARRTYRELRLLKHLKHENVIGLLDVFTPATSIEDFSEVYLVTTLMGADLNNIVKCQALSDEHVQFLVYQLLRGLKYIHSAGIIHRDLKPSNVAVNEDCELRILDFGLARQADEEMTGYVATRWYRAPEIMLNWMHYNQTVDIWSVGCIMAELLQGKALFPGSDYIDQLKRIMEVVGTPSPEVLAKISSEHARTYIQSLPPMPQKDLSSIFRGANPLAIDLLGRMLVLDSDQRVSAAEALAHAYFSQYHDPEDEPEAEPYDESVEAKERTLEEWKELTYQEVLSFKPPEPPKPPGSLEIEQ
Chain of Ribosomal protein S6 kinase alpha-1 (Homo sapiens) (Q15418 whole entry): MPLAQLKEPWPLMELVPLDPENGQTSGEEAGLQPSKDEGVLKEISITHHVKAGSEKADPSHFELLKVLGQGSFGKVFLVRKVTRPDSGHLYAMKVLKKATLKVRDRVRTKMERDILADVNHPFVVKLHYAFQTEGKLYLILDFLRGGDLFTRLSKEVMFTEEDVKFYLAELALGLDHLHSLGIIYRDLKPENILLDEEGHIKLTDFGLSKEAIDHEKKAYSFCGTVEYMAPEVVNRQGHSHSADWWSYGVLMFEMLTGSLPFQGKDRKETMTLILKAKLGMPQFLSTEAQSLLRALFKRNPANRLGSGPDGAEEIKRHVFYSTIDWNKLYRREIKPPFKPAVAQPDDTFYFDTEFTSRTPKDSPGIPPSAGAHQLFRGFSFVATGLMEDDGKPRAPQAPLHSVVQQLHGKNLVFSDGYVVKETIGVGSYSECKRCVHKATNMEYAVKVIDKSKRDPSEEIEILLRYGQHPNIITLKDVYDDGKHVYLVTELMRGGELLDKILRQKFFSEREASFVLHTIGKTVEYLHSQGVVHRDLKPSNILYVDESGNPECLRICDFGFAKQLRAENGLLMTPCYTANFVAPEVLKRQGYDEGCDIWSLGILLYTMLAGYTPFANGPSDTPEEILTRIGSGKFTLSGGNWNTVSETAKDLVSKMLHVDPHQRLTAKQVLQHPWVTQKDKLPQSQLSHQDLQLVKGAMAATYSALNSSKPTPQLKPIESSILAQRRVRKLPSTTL
Chain of Ribosomal protein S6 kinase alpha-3 (Homo sapiens) (P51812 whole entry): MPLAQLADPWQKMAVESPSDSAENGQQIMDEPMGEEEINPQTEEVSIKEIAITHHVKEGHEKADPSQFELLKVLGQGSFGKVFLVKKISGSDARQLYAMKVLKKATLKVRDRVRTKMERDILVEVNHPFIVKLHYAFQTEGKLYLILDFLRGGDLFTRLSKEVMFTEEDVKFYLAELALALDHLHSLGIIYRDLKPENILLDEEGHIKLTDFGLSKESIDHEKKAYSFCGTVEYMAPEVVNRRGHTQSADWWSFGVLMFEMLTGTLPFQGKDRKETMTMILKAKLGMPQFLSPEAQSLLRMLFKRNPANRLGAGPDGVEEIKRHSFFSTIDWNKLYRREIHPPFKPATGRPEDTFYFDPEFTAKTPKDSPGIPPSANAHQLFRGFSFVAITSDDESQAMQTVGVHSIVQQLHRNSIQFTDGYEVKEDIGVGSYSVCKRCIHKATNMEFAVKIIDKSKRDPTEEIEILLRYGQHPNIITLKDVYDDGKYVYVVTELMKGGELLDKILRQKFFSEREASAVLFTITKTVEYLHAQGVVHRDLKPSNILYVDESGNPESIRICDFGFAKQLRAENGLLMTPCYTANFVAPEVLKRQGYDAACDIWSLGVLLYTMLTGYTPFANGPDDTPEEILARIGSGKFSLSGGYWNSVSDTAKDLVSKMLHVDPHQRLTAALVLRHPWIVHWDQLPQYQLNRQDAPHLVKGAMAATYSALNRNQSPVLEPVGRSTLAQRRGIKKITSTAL
Chain of Ribosomal protein S6 kinase alpha-2 (Homo sapiens) (Q15349 whole entry): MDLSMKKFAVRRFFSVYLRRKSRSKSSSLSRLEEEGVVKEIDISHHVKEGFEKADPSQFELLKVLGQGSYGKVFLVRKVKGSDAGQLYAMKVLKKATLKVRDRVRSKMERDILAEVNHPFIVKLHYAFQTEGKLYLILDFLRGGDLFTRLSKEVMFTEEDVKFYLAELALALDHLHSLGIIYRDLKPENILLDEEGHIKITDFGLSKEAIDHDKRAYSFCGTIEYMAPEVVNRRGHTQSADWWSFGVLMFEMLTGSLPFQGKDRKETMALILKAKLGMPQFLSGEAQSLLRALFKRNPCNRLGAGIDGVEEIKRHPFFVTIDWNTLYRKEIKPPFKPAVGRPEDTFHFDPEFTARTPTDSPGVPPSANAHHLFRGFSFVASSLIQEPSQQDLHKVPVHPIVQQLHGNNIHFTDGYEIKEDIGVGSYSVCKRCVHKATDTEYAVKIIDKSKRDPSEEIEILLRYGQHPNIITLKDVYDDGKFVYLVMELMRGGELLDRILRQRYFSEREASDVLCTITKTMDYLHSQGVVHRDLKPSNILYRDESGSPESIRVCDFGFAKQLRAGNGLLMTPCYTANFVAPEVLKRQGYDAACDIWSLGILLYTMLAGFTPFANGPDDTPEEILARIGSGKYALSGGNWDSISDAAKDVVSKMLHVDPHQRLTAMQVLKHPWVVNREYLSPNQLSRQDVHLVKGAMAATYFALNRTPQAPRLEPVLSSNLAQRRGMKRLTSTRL
Chain of Ribosomal protein S6 kinase alpha-6 (Homo sapiens) (Q9UK32 whole entry): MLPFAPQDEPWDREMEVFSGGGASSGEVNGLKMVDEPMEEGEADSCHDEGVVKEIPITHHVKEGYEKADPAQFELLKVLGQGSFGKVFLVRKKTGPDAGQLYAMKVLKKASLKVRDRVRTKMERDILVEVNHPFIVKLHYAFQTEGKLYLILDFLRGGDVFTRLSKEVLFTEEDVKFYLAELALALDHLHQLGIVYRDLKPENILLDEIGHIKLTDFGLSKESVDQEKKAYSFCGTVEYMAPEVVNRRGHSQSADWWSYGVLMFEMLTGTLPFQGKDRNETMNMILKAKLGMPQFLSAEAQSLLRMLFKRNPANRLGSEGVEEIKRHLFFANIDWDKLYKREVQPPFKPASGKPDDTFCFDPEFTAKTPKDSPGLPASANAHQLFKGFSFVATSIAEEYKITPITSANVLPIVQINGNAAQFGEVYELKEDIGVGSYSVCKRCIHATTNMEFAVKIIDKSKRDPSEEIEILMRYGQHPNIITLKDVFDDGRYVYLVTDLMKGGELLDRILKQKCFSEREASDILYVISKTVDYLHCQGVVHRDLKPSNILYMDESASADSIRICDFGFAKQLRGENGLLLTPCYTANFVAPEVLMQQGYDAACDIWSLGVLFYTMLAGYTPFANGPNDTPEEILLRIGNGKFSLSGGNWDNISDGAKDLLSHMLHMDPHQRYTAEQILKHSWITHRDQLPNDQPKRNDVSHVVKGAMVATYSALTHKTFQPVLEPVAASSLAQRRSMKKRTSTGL
Chain of Mitogen-activated protein kinase 14 (Homo sapiens) (Q16539 whole entry): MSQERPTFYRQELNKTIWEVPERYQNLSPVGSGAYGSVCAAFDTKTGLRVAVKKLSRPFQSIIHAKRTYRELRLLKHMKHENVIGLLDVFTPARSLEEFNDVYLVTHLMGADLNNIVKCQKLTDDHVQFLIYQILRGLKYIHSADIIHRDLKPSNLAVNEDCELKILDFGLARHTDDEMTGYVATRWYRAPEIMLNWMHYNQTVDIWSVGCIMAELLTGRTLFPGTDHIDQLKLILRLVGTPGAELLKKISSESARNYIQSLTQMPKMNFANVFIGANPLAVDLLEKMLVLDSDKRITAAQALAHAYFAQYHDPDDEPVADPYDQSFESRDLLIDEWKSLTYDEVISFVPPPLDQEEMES

c1cc(-c2cnn3cc(-c4ccc(OCCN5CCCCC5)cc4)cnc23)ccn1
residual activity [1]: 104%
residual activity [2]: 67%
residual activity [3]: 74%
residual activity [4]: 46%
residual activity [5]: 28%
residual activity [6]: 50%
residual activity [7]: 68%
residual activity [8]: 63%
residual activity [9]: 66%

O=C1NC(=O)/C(=C/c2ccc3c(c2)OC(F)(F)O3)S1
residual activity [10]: 110%
residual activity [11]: 113%

O=c1cc(N2CCNCC2)oc2c(-c3ccccc3)cccc12
residual activity [10]: 92%
residual activity [11]: 105%

COc1cc2c(cc1OC)-c1n[nH]c(Nc3cccc(F)c3)c1C2
residual activity [10]: 100%

CN[C@@H]1C[C@H]2O[C@@](C)([C@@H]1OC)n1c3ccccc3c3c4c(c5c6ccccc6n2c5c31)C(=O)NC4
residual activity [12]: 81%
residual activity [13]: 79%
residual activity [14]: 97%
residual activity [15]: 89%

N#Cc1c(NC(=O)c2cccc3ccccc23)sc2c1CCCC2
residual activity [10]: 96%

O=C1NC(=O)c2c1c1c3ccccc3n3c1c1c2c2ccccc2n1C1CCC3O1
residual activity [16]: 13%
residual activity [3]: 7%
residual activity [4]: 11%
residual activity [5]: 3%
residual activity [17]: 8%
residual activity [6]: 8%
residual activity [7]: 9%
residual activity [8]: 17%
residual activity [18]: 53%
residual activity [9]: 43%

Oc1ccc(-c2nc(-c3ccc(F)cc3)c(-c3ccncc3)[nH]2)cc1
residual activity [12]: 1%
residual activity [13]: 1%
residual activity [10]: 112%
residual activity [11]: 67%

CC(C)c1nn(-c2c(Cl)cccc2Cl)c2nc(Cc3ccc(OCCO)cc3)[nH]c(=O)c12
residual activity [10]: 105%
residual activity [11]: 101%

O=C1NC(=O)c2cc(Nc3ccc(F)cc3)c(Nc3ccc(F)cc3)cc21
residual activity [10]: 99%
residual activity [11]: 82%

COC(=O)[C@@]1(O)C[C@H]2O[C@]1(C)n1c3ccccc3c3c4c(c5c6ccccc6n2c5c31)C(=O)NC4
residual activity [1]: 6%
residual activity [2]: 2%
residual activity [16]: 1%
residual activity [3]: 2%
residual activity [4]: 1%
residual activity [5]: 1%
residual activity [17]: 0%
residual activity [6]: 1%
residual activity [7]: -2%
residual activity [8]: 3%
residual activity [12]: 92%
residual activity [13]: 67%
residual activity [14]: 77%
residual activity [15]: 29%
residual activity [10]: 23%
residual activity [11]: 2%
residual activity [19]: 58%
residual activity [20]: 10%
residual activity [18]: 4%
residual activity [9]: 1%

O=C(O)c1ccc2c3c1cccc3c(=O)n1c3ccccc3nc21
residual activity [10]: 106%
residual activity [11]: 102%

O=C1c2ccccc2-c2nc3nnnn3nc21
residual activity [1]: 106%
residual activity [2]: 114%
residual activity [16]: 109%
residual activity [3]: 103%
residual activity [4]: 67%
residual activity [5]: 53%
residual activity [17]: 120%
residual activity [6]: 106%
residual activity [12]: 111%
residual activity [13]: 112%
residual activity [14]: 102%
residual activity [15]: 104%
residual activity [10]: 130%
residual activity [11]: 117%
residual activity [19]: 119%
residual activity [20]: 101%
residual activity [18]: 146%
residual activity [9]: 71%

Cc1cc(Nc2nc(-c3ccccc3)nc3ccccc23)n[nH]1
residual activity [10]: 103%

CO[C@@H]1[C@H](N(C)C(=O)c2ccccc2)C[C@H]2O[C@]1(C)n1c3ccccc3c3c4c(c5c6ccccc6n2c5c31)C(=O)NC4
residual activity [10]: 104%
residual activity [11]: 87%

c1ccc(-c2n[nH]cc2-c2ccnc3ccccc23)nc1
residual activity [10]: 101%

COc1cc(OC)c(/C=C2\C(=O)Nc3ccccc32)c(OC)c1
residual activity [16]: 102%
residual activity [3]: 101%
residual activity [4]: 63%
residual activity [5]: 57%
residual activity [17]: 96%
residual activity [6]: 97%
residual activity [7]: 103%
residual activity [8]: 95%
residual activity [12]: 89%
residual activity [13]: 85%
residual activity [14]: 99%
residual activity [15]: 92%
residual activity [10]: 97%
residual activity [11]: 96%
residual activity [18]: 82%
residual activity [9]: 86%

CC(C)[C@H](CO)Nc1nc(Nc2cccc(Cl)c2)c2ncn(C(C)C)c2n1
residual activity [1]: 85%
residual activity [2]: 78%
residual activity [16]: 77%
residual activity [3]: 19%
residual activity [4]: 62%
residual activity [5]: 15%
residual activity [17]: 75%
residual activity [6]: 21%
residual activity [7]: 40%
residual activity [8]: 24%
residual activity [12]: 88%
residual activity [13]: 80%
residual activity [14]: 101%
residual activity [15]: 96%
residual activity [11]: 98%

COc1cc2ncnc(Nc3ccc(O)c(Br)c3)c2cc1OC
residual activity [10]: 98%
residual activity [11]: 97%

C[S+]([O-])c1ccc(-c2nc(-c3ccc(F)cc3)c(-c3ccncc3)[nH]2)cc1 (centres undefined)
residual activity [1]: 107%
residual activity [3]: 80%
residual activity [4]: 108%
residual activity [5]: 97%
residual activity [17]: 107%
residual activity [6]: 96%
residual activity [7]: 114%
residual activity [8]: 113%
residual activity [10]: 114%
residual activity [11]: 86%
residual activity [19]: 111%
residual activity [18]: 96%
residual activity [9]: 124%

N/C(=N\[N+](=O)[O-])N/N=C\c1ccc(-c2cccc([N+](=O)[O-])c2)o1
residual activity [4]: 43%
residual activity [5]: 52%
residual activity [7]: 93%
residual activity [8]: 96%
residual activity [12]: 81%
residual activity [13]: 91%

COc1ccc2c(c1)/C(=C/c1cnc[nH]1)C(=O)N2
residual activity [1]: 97%
residual activity [2]: 73%
residual activity [16]: 60%
residual activity [3]: 17%
residual activity [17]: 30%
residual activity [6]: 4%
residual activity [7]: 53%
residual activity [8]: 12%

CO[C@H]1[C@@H](OC)C[C@H](C)[C@@H](OC)C2=CC(=O)C=C(NC(=O)/C(C)=C/C=C/[C@H](OC)[C@@H](OC(N)=O)/C(C)=C/[C@@H]1C)C2=O
residual activity [12]: 95%
residual activity [13]: 106%
residual activity [10]: 110%
residual activity [11]: 99%

COc1ccc2c(c[n+](C)c3c4cc5c(cc4ccc23)OCO5)c1OC
residual activity [1]: 89%
residual activity [2]: 79%
residual activity [3]: 92%
residual activity [5]: 91%
residual activity [6]: 93%
residual activity [11]: 94%
residual activity [9]: 85%

COc1ccc(C(=O)Nc2sc3c(c2C(N)=O)CCCC3)cc1OC
residual activity [10]: 95%
residual activity [11]: 83%

O=[N+]([O-])/C=C/c1ccc2c(c1)OCO2
residual activity [1]: 100%
residual activity [2]: 111%
residual activity [16]: 137%
residual activity [3]: 106%
residual activity [4]: 118%
residual activity [5]: 100%
residual activity [17]: 105%
residual activity [6]: 94%
residual activity [7]: 128%
residual activity [8]: 94%
residual activity [12]: 93%
residual activity [13]: 105%
residual activity [14]: 102%
residual activity [15]: 110%
residual activity [10]: 107%
residual activity [11]: 99%
residual activity [19]: 103%
residual activity [20]: 98%
residual activity [18]: 76%
residual activity [9]: 105%
